The results in this text go back to PubChem BioAssay.

Active and inactive are the calls of the source.

Experiment [1] deals with Human papillomavirus type 1a protein E7 (residues 44-93). Briefly: HPV1a E7 fragment binders on microarrays, primary screen, biochemical, small-molecule microarray, residues 44-93, 635 nm fluorescence (AID 1108).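 Also: E7 fragment applied at 1 µg/mL in TBST for 1 h at 4 C; score combines spot fluorescence with its signal to noise ratio.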 The note with it: small-molecule microarray binding, fluorescence 635 nm; higher = more signal.
Experiment [2] can be described thus: modulators of HCV replicon luciferase signal, primary screen, HCV replication inhibitor project, Huh7 cells, luciferase reporter (AID 1109).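 Also: huh7 hepatoma cells harbouring a luciferase neomycin HCV replicon reporter; luciferase luminescence as measure of HCV replicon replication; test concentration not given here.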 To be noted: 48 h, higher = more signal. In general terms: Replicon systems follow genome replication, usually without infectious particles.
Experiment [3] addresses Left-right determination factor 2 (Homo sapiens) (UniProt O00292). Briefly: LEFTY2 binders on small-molecule microarrays, primary screen, biochemical, small-molecule microarray, 635 nm fluorescence scan (AID 1110). The note with it: LEFTY2 binding, higher = more signal.
Experiment [4] addresses Calmodulin-1 (Homo sapiens) (UniProt P0DP23). Briefly: CALM1 binders on microarrays, EGTA buffer, profiling panel, biochemical, small-molecule microarray, Cy5-labelled CALM1 (AID 1111).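 Also: labelled calmodulin applied in Tris saline Tween buffer holding calcium plus EGTA and DTT.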 The note with it: Cy5-CALM1 binding fluorescence, higher = more signal.
Experiment [5] shares this target. Briefly: calcium-bound CALM1 binders on microarrays, profiling panel, artefact control for SMM control-protein annotation, biochemical, small-molecule microarray, Cy5-labelled CALM1, plus calcium (AID 1112).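 Also: score merges spot fluorescence with signal to noise from triplicate slides.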 The note with it: Cy5-CALM1 binding fluorescence, higher = more signal.
Experiment [6] is described as follows: small-molecule microarray binders of probe aWnt5a, primary screen, biochemical, biotinylated probe, 635/667 nm fluorescence (AID 1113).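 Also: score merges 667 nm fluorescence intensity with signal-to-noise per printed feature.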 To be noted: higher = more signal.
Experiment [7] is described as follows: small-molecule microarray binders of probe aShh, primary screen, biochemical, biotinylated probe, 635/667 nm fluorescence (AID 1114).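 Also: probe is biotin-labelled aShh protein from a stem cell growth factor screen; measures binding of labelled protein to compounds printed on the slide; score merges feature fluorescence at 667 nm with signal-to-noise.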 The note with it: higher = more signal.
A short description of experiment [8]: small-molecule microarray binders of probe aNog, primary screen, biochemical, biotinylated probe, 635/667 nm fluorescence (AID 1115).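 Also: probe is biotinylated aNog protein used at 0.15 µg/mL for 1 h at 4 C; z-score combines 667 nm fluorescence of each spot with its signal to noise.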 To be noted: higher = more signal.
Experiment [9] deals with Torsin-1A-interacting protein 1 (Homo sapiens) (UniProt Q5JTV8). Put plainly: LAP1 binders from COS7 cell lysate, primary screen, small-molecule microarray, 635/667 nm fluorescence (AID 1116). To be noted: COS7-hLAP1 lysate binding, 635 nm fluorescence, higher = more signal.
Torsin-1A-interacting protein 1 (Homo sapiens), sequence (Q5JTV8 whole entry, looked up): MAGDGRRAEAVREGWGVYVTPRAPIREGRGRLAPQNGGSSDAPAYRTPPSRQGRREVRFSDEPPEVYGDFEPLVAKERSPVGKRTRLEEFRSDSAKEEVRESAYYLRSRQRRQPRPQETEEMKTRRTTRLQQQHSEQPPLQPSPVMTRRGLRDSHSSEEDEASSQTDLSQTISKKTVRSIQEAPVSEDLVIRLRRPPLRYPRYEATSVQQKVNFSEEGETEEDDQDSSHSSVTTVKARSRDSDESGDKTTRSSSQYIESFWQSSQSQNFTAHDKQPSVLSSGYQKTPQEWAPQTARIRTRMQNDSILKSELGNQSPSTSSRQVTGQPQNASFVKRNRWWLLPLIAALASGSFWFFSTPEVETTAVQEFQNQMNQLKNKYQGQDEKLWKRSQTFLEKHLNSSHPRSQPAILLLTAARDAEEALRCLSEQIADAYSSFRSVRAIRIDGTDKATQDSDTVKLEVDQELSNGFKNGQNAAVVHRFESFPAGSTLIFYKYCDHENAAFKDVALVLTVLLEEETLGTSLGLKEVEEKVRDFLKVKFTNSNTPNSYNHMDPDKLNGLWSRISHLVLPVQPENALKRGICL
In experiment [10] the target is Alpha-bungarotoxin (Bungarus multicinctus) (UniProt P60615). Put plainly: alpha-bungarotoxin binders on microarray, profiling panel, artefact control for SMM control protein annotation, biochemical, small-molecule microarray, Alexa647 label, 635/667 nm fluorescence (AID 1117). To be noted: alpha-BTX-A647 binding fluorescence, higher = more signal.
Alpha-bungarotoxin (Bungarus multicinctus), sequence (P60615 whole entry, looked up): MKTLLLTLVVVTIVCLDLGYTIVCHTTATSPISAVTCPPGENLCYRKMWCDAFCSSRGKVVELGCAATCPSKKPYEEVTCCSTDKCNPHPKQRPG
The target in experiment [11] is Albumin (Bos taurus) (UniProt P02769). Briefly: bovine serum albumin binders on microarray, profiling panel, artefact control for SMM control protein annotation, biochemical, small-molecule microarray, Alexa647 label, 635/667 nm fluorescence (AID 1118).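 Also: score merges 667 nm emission intensity and signal-to-noise per printed compound spot.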 To be noted: BSA-A647 binding, fluorescence 635 nm, higher = more signal.
Albumin (Bos taurus), sequence (P02769 whole entry, looked up): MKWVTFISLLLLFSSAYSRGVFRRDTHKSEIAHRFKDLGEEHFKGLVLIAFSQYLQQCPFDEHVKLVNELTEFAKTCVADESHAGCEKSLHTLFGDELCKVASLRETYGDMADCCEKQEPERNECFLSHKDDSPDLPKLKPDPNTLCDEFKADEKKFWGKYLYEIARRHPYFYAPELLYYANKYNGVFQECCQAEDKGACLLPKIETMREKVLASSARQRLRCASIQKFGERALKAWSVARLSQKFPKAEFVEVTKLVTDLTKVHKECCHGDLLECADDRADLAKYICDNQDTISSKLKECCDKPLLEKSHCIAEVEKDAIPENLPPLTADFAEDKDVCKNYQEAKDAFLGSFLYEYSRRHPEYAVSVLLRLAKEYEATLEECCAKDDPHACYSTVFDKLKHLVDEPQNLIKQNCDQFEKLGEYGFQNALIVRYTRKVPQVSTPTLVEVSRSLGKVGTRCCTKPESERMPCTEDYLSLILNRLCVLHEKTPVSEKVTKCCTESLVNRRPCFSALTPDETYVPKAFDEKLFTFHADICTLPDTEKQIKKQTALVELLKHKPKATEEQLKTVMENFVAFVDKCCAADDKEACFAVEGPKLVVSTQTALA
A short description of experiment [12]: small-molecule microarray binders of probe aXIP, primary screen, biochemical, NeuroSMM set, 635/667 nm fluorescence (AID 1119).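 Also: probe is the protein aXip251-270 applied at 1 µg/mL to compound-printed slides; binding of probe to printed compounds measured as 667 nm fluorescence plus signal to noise.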 To be noted: higher = more signal, called active from +8 up or from −8 down.
Experiment [13] is described as follows: small-molecule binders of probe aNOTCH3, primary screen, biochemical, small-molecule microarray, 635/667 nm fluorescence (AID 1120).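 Also: probe is a biotin-tagged antibody raised against NOTCH3 rather than NOTCH3 protein; score merges spot fluorescence near 667 nm with spot signal to noise.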 To be noted: higher = more signal.
The nature of experiment [14]: small-molecule binders of probe aNOTCH2, primary screen, biochemical, small-molecule microarray, 635/667 nm fluorescence (AID 1121).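 Also: score merges feature fluorescence read at 667 nm with its signal to noise.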 The note with it: higher = more signal.
In experiment [15] the target is Carbonic anhydrase 2 (Homo sapiens) (UniProt P00918). Put plainly: CAII small-molecule binders, profiling panel, biochemical, small-molecule microarray, Alexa647-labelled CAII (AID 1122). To be noted: CAII-A647 binding fluorescence, higher = more signal.
A short description of experiment [16]: COS7 lysate on small-molecule microarray, probe aHis, 635 nm (AID 1123).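 Also: z-score combines 667nm fluorescence intensity with signal-to-noise per printed compound spot.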 To be noted: COS7 cell lysate, fluorescence, higher = more signal.
The nature of experiment [17]: compound binding in COS7 lysate, probe aLAP1, primary screen, cell lysate, small-molecule microarray (AID 1124).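 Also: lysate comes from COS7 cells expressing LAP1 and is applied at 0.3 µg/mL; score merges spot fluorescence near 667 nm with signal-to-noise over triplicate slides.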 The note with it: probe aLAP1, fluorescence, higher = more signal.
Experiment [18] deals with Sam68 (KHDRBS1). Put plainly: Sam68 small-molecule binders, primary screen, biochemical, small-molecule microarray, 635 nm fluorescence (AID 1125).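 Also: score merges 667 nm channel intensity with signal to noise over triplicate slides.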 To be noted: small-molecule microarray binding, higher = more signal.
In experiment [19] the test system is Chordin-like protein 2 (CHRDL2). Put plainly: CHRDL2 small-molecule binders, primary screen, biochemical, small-molecule microarray, 635 nm fluorescence (AID 1126).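 Also: printed compound slides probed with Chrdl2 protein at 4 µg/mL for 1 h at 4 C; score merges 667 nm emission intensity with signal to noise over three replicate slides.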 The note with it: small-molecule microarray binding, fluorescence 635 nm; higher = more signal.
For experiment [20], the target named is Concanavalin-A (Canavalia ensiformis) (UniProt P02866). Briefly: ConA small-molecule binders, primary screen, artefact control for SMM control protein annotation, biochemical, small-molecule microarray, Alexa647 label, 635 nm (AID 1127).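 Also: z combines 667 nm emission intensity with signal-to-noise across three replicate slides.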 To be noted: ConA-A647 binding fluorescence, higher = more signal.
Concanavalin-A (Canavalia ensiformis), sequence (P02866 whole entry, looked up): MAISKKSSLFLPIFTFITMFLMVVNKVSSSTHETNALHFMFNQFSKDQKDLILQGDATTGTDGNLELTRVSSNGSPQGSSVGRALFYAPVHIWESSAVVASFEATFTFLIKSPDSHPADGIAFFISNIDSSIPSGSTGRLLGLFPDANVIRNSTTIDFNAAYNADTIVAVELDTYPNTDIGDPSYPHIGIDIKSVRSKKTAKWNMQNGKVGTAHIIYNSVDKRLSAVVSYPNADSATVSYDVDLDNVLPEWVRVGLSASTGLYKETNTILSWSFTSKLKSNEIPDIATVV

Left-right determination factor 2 (Homo sapiens), sequence (O00292 whole entry, looked up): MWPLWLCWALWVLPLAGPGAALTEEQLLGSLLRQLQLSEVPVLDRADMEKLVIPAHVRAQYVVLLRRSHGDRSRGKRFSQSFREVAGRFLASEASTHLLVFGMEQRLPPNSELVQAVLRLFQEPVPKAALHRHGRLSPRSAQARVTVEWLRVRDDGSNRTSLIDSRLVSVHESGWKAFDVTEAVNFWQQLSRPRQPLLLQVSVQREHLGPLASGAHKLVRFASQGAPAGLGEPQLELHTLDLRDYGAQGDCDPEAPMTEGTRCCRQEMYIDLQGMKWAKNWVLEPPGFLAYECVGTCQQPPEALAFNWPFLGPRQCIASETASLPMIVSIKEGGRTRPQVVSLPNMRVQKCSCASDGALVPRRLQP

As for `CCCNC(=O)[C@@]1(C)c2ccccc2C(=O)N(Cc2ccc(OC(F)(F)F)cc2)[C@H]1c1ccc(CO)cc1`, the composite z-score in experiment [1] was -0.481; in experiment [3], -0.808; in [4], 0.149; in experiment [5], -0.124; in [6], -0.0685; in experiment [7], -0.222. In addition, the composite z-score was 0.597 in experiment [8]; 1.28 in experiment [9]; 0.0855 in [10]; 0.132 in experiment [11]; -0.0397 in [13]; -0.0035 in experiment [14]. Further, the composite z-score was 0.267 in [15]; -0.517 in experiment [16]; 0.727 in [17]; 0.565 in experiment [18]; -0.602 in experiment [19]; 0.949 in experiment [20]. In experiment [2], this compound showed a z-score of -0.16. In addition, in experiment [12], the composite Z-score was 2.11 (inactive).
For the compound `COC(=O)[C@@]1(Cc2ccc(F)cc2)[C@H]2c3cc(C(=O)N4CCCC4)n(CCc4ccc(OC)c(Br)c4)c3C[C@H]2CN1C(=O)c1ccccc1`, the composite z-score came out at 0.543 in experiment [1]; 0.179 in experiment [3]; 2.7 in [4]; 1.29 in experiment [5]; 0.155 in [6]; 0.627 in [7]. The composite z-score in experiment [8] came out at 1.11; in experiment [9], 2.7; in experiment [10] it was 2.38; in experiment [11], 0.843; in [13], 0.591; in experiment [14] it was 0.323. The composite z-score in experiment [15] is 0.599; in [16], 3.26; in experiment [17] it was 0.987; in [18] it was 1.33; in experiment [19], -1.39; in experiment [20], 1.15. Moreover, the z-score in [2] was -2.69. Moreover, in [12], the composite Z-score was -0.61 (inactive).
For `C=CCN1Cc2ccccc2C[C@]2(N=C(c3ccc(OCCCO)cc3)O[C@@H]2c2ccccc2)C1=O`, the composite z-score in experiment [1] was 1.18; in [3], 0.915; in experiment [4], 0.054; in [5] it was -0.83; in experiment [6] it was -0.006; in experiment [7] it was -0.0119. For the same compound, the composite z-score in experiment [8] came to 0.838; in experiment [9], 2.68; in experiment [10] it was 1.03; in experiment [11], 0.025; in [13], 0.0276; in experiment [14], 0.101. Also, the composite z-score in [15] came to 0.605; in [16] it was 2.42; in experiment [17] it was 0.75; in [18], 1.3; in experiment [19] it was 1.14; in experiment [20] it was 1.18. In [2], this compound displayed a z-score of -2.51. Moreover, in experiment [12], the composite Z-score was 0.862 (inactive).
Regarding `O=C1OCC=C[C@H]2OC34C=CCN(c5ccc6ccccc6c5)C(=O)[C@H]3N(CCO)C(=O)[C@@H]4[C@@H]12` (stereo not given in full), the composite z-score in experiment [1] was -0.589; in [3], -1.99; in experiment [4], -0.245; in experiment [5], 0.716; in [6] it was -0.152; in experiment [7], 0.191. Besides, the composite z-score was 0.0721 in experiment [8]; -0.831 in experiment [9]; -0.74 in [10]; -0.855 in experiment [11]; -0.172 in [13]; -0.115 in [14]. Besides, the composite z-score in [15] was 0.804; in experiment [16], 0.174; in experiment [17], -0.532; in experiment [18] it was -0.873; in experiment [19], -2.08; in experiment [20], -0.681. This compound yielded a z-score in experiment [2] of -0.727. Moreover, the composite Z-score in [12] is 0.138 (inactive).
On to `COC(=O)[C@@]1(Cc2ccc(F)cc2)[C@H]2c3cc(C(=O)N4CCCC4)n(Cc4ccc(Cl)c(C(F)(F)F)c4)c3C[C@H]2CN1C(=O)c1ccccc1`, for which the composite z-score in [1] worked out at 1.37; in experiment [3] it was 0.04; in experiment [4], 2.51; in experiment [5], 1.42; in [6], 0.963; in [7], 2.64. In addition, the composite z-score came to 1.16 in experiment [8]; 1.68 in experiment [9]; 1.57 in experiment [10]; 1.02 in experiment [11]; 1.53 in experiment [13]; 0.853 in experiment [14]. The composite z-score in [15] is 0.801; in experiment [16], 2.89; in [17] it was 1.31; in experiment [18] it was 1.33; in [19], -0.804; in experiment [20] it was 1.16. The compound also showed a z-score in experiment [2] of -2.42. Moreover, the composite Z-score in experiment [12] was 0.267 (inactive).
